This experiment in a line: inhibitors of Toxoplasma growth in IFN-γ-primed HeLa – cell-based, ME49Luc, luciferase, 72 h, dose response (AID 1259418). Particulars: T. gondii ME49Luc in IFN-y HeLa, hits give low values, -100% = high-dose IFN-γ control wells.

About 840 (25%) of roughly 3,400 compounds were called active. Roughly 11% stayed inconclusive and do not appear here. These entries were drawn from the full list. Measured potencies and affinities stand elsewhere. Values without a mark were called inactive.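 How the source made its calls: active means fitted half-maximal concentration of signal decrease at or below twice the sample's top tested concentration; inconclusive means flat curve between -70 and -30 percent, or poor fit; inactive means flat within 30 percent, signal rise, or potency above limit.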

Regarding `COc1ccc(CNC(=O)Nc2ccc(-c3nc(-c4ccc(C)cc4C)co3)cc2)cc1`, the max activity (at 19.5 µM unless noted) was 20.3% [at 1.35 µM].
On the same count and under the same terms, next, `Cc1oc(-c2ccccc2)nc1CSc1nc2c(c(=O)[nH]1)CN(Cc1ccc(F)cc1)CC2`: 22.6% [at 0.35 µM]; `Cc1ccc(-c2coc(-c3ccc(NC(=O)C4CCCCC4)cc3)n2)cc1`: 55.5%.
Still for that read-out and setting: next, `Cc1ccc(-c2coc(-c3ccc(NC(=O)c4cccc(C)c4)cc3)n2)cc1`: 70.3% [at 10 µM]; `Cc1ccc(-c2nc(Cn3nnc(-c4nc(-c5ccccc5Br)no4)c3C)c(C)o2)cc1`: -6.98% [at 5 µM]; `Cc1ccccc1C(=O)N1CSC[C@@H]1C(=O)NCCc1csc(-c2ccccc2)n1`: -16.3%.
The same measure, in the same setting: the result for `COc1ccccc1-c1noc(C2CCCN2C(=O)Cc2c[nH]c3ccccc23)n1` (stereo not drawn) reads -7.96% [at 0.35 µM]; that for `COc1ccccc1-c1noc(C2CCCN2C(=O)c2ccc3cc[nH]c3c2)n1` (stereo not drawn), 14.5% [at 10 µM]; that for `CCn1nccc1C(=O)Nc1ccc2c(c1)CCC(=O)N2C`, 24.4%.
`COC[C@@H]1CN(CC2CC2)C[C@@]12CCN(CCc1ccccc1)C2`: the max activity (at 19.5 µM unless noted) is -8.78% [at 2.6 µM].
Same read-out and setting: next, `CCOC(=O)CSc1nc(NCc2ccc(Cl)cc2)c2ccccc2n1`: 29.6%; `CCOC(=O)C1CCN(c2nc(-c3ccc(Cl)cc3)nc3ccccc23)CC1`: 17% [at 0.35 µM].
On the same count and under the same terms, next, `O=C(Cn1c(=O)c(S(=O)(=O)c2ccccc2)cc2ccccc21)NCc1ccccc1`: -8.55% [at 2.6 µM]; `O=C(NC1CCCC1)N1[C@@H]2CNC[C@H]1C2c1ccc(-c2cccnc2)cc1` (stereo partly drawn): 19.4%.
On to `c1ccc(-c2ccc([C@H]3[C@H]4CNC[C@@H]3N4Cc3cc(-c4ccccc4)on3)cc2)cc1`, for which the max activity (at 19.5 µM unless noted) is 49.3% [at 10 µM].
Same read-out and setting: next, `Cc1ccc2c(c1)cc(S(=O)(=O)c1ccccc1)c(=O)n2CC(=O)NC(C)C`: -9.24% [at 0.16 µM].
With `O=C(Nc1ccc(-c2nc(-c3cccc(Br)c3)co2)cc1)Nc1ccccc1F`, under “at 19.5 µM unless noted”, the max activity is 6.98%.
On the same count and under the same terms, the result for `COc1ccccc1-c1nc(Cn2nnc(-c3nc(-c4cccnc4)no3)c2C)c(C)o1` reads 10.3% [at 0.16 µM]; that for `O=C(c1ccc(Cl)cc1)N1CCC2(CC1)Nc1ccc(Cl)cc1-n1cccc12`, -6.42% [at 0.35 µM].
Same read-out and setting: the result for `O=C(CC1CCCCC1)N1CCC2(CC1)Nc1ccc(Cl)cc1-n1cccc12` reads 7.76% [at 0.35 µM]; that for `Cc1ccc(C(=O)N2CCC3(CC2)Nc2ccc(Cl)cc2-n2cccc23)cc1`, 8.29% [at 0.35 µM].
On the same count and under the same terms, the result for `CCC(CC)C(=O)N1CCC2(CC1)Nc1ccc(Cl)cc1-n1cccc12` reads 9.15% [at 0.68 µM]; that for `COc1ccc(CC(=O)N2CCC3(CC2)Nc2ccc(Cl)cc2-n2cccc23)cc1`, 5.66% [at 2.6 µM].
Turning to `O=C(CC1CCCC1)N1CCC2(CC1)Nc1ccc(Cl)cc1-n1cccc12`, the max activity (at 19.5 µM unless noted) was -10.7% [at 0.16 µM].
With `CC(C)C(=O)N1CCC2(CC1)Nc1ccc(Cl)cc1-n1cccc12`, the max activity (at 19.5 µM unless noted) is 15.6% [at 0.68 µM].
Regarding `Cc1ccc2c(c1C)-n1cccc1C1(CCN(C(=O)C3CCCCC3)CC1)N2`, the max activity (at 19.5 µM unless noted) was -20.8% [at 0.16 µM].
The same measure, in the same setting: next, `CCc1onc(C)c1C1CCCN1Cc1cn(CC)c2ccc(OC)cc12` (stereo not drawn): -10.8% [at 0.35 µM].
On the same count and under the same terms, next, `CSc1cccc(NC(=O)Nc2ccc(-c3nc(-c4ccccc4)co3)cc2)c1`: 76%.
Regarding `Fc1ccc(F)c(CN2[C@@H]3CNC[C@H]2C3c2ccc(-c3ccncc3)cc2)c1` (stereo partly drawn), the max activity (at 10 µM) was 23.7% and the max activity (at 21 µM) was 49%.
Take `COc1ccc(CCC(=O)N2CCC3(CC2)Nc2ccc(C)c(C)c2-n2cccc23)cc1`: for the setting “at 19.5 µM unless noted”, the max activity was -4.87% [at 0.68 µM].
On to `O=C(CC1N=C2c3ccccc3N=C(SCc3ccccc3Cl)N2C1=O)NCc1ccc2c(c1)OCO2` (stereo not drawn), for which, under “at 19.5 µM unless noted”, the max activity is 24.9% [at 0.16 µM].
As for `CCc1ccc(N2CCC(C(=O)NCCc3c[nH]c4ccc(Cl)cc34)C2=O)cc1` (stereo not drawn), the max activity (at 19.5 µM unless noted) was -15.5% [at 0.16 µM].
Same read-out and setting: next, `Cc1ccc2[nH]cc(CCNC(=O)C3CCN(c4ccc(Cl)cc4)C3=O)c2c1` (stereo not drawn): 23.3% [at 10 µM]; `Cc1ccc2c(c1C)-n1cccc1C1(CCN(C(=O)c3ccccc3Cl)CC1)N2`: -6.73% [at 0.35 µM]; `Cc1ccccc1C(=O)N1CCC2(CC1)Nc1ccc(Cl)cc1-n1cccc12`: -3.44%.
For `Cc1ccccc1C(=O)N1CCC2(CC1)Nc1ccc(C)c(C)c1-n1cccc12`, the max activity (at 19.5 µM unless noted) is -10.8% [at 5 µM].
Same read-out and setting: the result for `O=C(c1ccccc1Cl)N1CCC2(CC1)Nc1ccc(Cl)cc1-n1cccc12` reads 6.15% [at 1.35 µM].
On the same count and under the same terms, the result for `CCOc1ccc(C(=O)N2CCC3(CC2)Nc2ccc(Cl)cc2-n2cccc23)cc1` reads 11.3% [at 0.68 µM].
The same measure, in the same setting: the result for `CCOc1ccccc1C(=O)N1CCC2(CC1)Nc1cc(OC)ccc1-n1cccc12` reads 12% [at 2.6 µM]; that for `Cc1ccc(-c2coc(-c3ccc(NC(=O)NCc4ccc(F)cc4)cc3)n2)c(C)c1`, -6.17% [at 0.16 µM].
With `CN(Cc1ccccn1)C(=O)C1=NOC2(CCN(S(=O)(=O)c3ccc(F)cc3)C2)C1` (stereo not drawn), the max activity (at 19.5 µM unless noted) was 35.3%.
Same read-out and setting: the result for `COc1ccc(-c2nc3c(s2)CN(C(=O)Nc2ccc(C)cc2Cl)CC3)cc1OC` reads -9.18% [at 0.35 µM]; that for `COc1ccccc1-c1nc(Cn2nnc(-c3nc(-c4cccc(Cl)c4)no3)c2C)c(C)o1`, 8.57% [at 0.35 µM].
Same read-out and setting: next, `NC(=O)C1(N2CCCCC2)CCN(c2ncc(NC(=O)c3ccc(F)cc3)cc2C(=O)O)CC1`: -7.63% [at 10 µM].
Consider `Cc1ccc(C)c(-c2coc(-c3ccc(NC(=O)Nc4ccc5c(c4)OCCO5)cc3)n2)c1`, for which, under “at 19.5 µM unless noted”, the max activity was 196% [at 5 µM].
The same measure, in the same setting: next, `CCc1nc(OCC(=O)Nc2ccc(OC)cc2OC)c2ccccc2n1`: -16.2% [at 0.35 µM].
As to `CCOC(=O)CSC1=Nc2ccccc2C2=NC(CC(=O)NCc3ccccc3)C(=O)N12` (stereo not drawn), the max activity (at 19.5 µM unless noted) is -17% [at 0.16 µM].
The same measure, in the same setting: next, `CCOc1ccccc1-c1noc(-c2nnn(Cc3nc(-c4cccc(C)c4)oc3C)c2C)n1`: -4.72% [at 5 µM].
Still for that read-out and setting: next, `N#C[C@@H]1[C@H](c2ccc(C#Cc3cccc(F)c3)cc2)[C@H](CO)N1C(=O)C1CCOCC1`: 26.4% [at 10 µM]; `N#C[C@H]1[C@H](c2ccc(C#Cc3cccc(F)c3)cc2)[C@@H](CO)N1C(=O)C1CCOCC1`: 33.1%; `COc1cccc(-c2nc3c(s2)CN(C(=O)NC2CCCCC2)CC3)c1`: -6.7%.
The same measure, in the same setting: the result for `COc1ccc(-c2nc(Cn3nnc(-c4nc(-c5cc(OC)cc(OC)c5)no4)c3C)c(C)o2)cc1` reads 4.11% [at 0.35 µM].
In the case of `Cc1ccc(-c2noc(-c3nnn(Cc4nc(-c5ccc(C)cc5)oc4C)c3C)n2)cc1`, the max activity (at 19.5 µM unless noted) is 8.64%.
For `Cc1ccc(-c2noc(-c3nnn(Cc4nc(-c5cccc(C)c5)oc4C)c3C)n2)cc1`, the max activity (at 19.5 µM unless noted) is 7.12% [at 0.68 µM].
The same measure, in the same setting: the result for `COc1ccc(-c2nc(Cn3nnc(-c4nc(-c5ccc(C)cc5)no4)c3C)c(C)o2)cc1` reads 4.22% [at 0.16 µM]; that for `COc1ccc(-c2nc(Cn3nnc(-c4nc(-c5ccccc5OC)no4)c3C)c(C)o2)cc1`, -5.44% [at 1.35 µM].
In the case of `CCOc1ccccc1-c1noc(-c2nnn(Cc3nc(-c4ccc(C)cc4)oc3C)c2C)n1`, for the setting “at 19.5 µM unless noted”, the max activity is -5.47% [at 1.35 µM].
Regarding `COc1ccc(-c2nc(Cn3nnc(-c4nc(-c5cccs5)no4)c3C)c(C)o2)cc1`, the max activity (at 19.5 µM unless noted) is 7.54% [at 0.16 µM].
Still for that read-out and setting: next, `Cc1cccc(-c2nc(Cn3nnc(-c4nc(-c5ccccc5)no4)c3C)c(C)o2)c1`: 4.79% [at 0.68 µM]; `CN(C)C(=O)c1ccc2nnc3ncn(Cc4ccccc4)c3c2c1`: -17.6% [at 10 µM].
Same read-out and setting: next, `COc1ccc(CCNc2nc(SCc3ccc(Cl)cc3)nc3ccccc23)cc1OC`: 9.35% [at 1.35 µM]; `COc1nc2c(c(C)nn2-c2ccccc2)c(C)c1CCC(=O)NCCc1c[nH]c2ccccc12`: 7.44%; `O=C(Nc1c(C(=O)N2CCCC2)[nH]c2ccccc12)c1ccc(Cl)cc1`: 30.4% [at 10 µM].
Regarding `O=C(CCC1N=C2c3ccccc3N=C(SCc3cc(=O)n4ccccc4n3)N2C1=O)NCc1ccco1` (stereo not drawn), the max activity (at 19.5 µM unless noted) was 26.1% [at 1.35 µM].
The same measure, in the same setting: the result for `CCc1nc(OCC(=O)Nc2cc(OC)ccc2OC)c2ccccc2n1` reads -25% [at 2.6 µM].
On the same count and under the same terms, the result for `Cc1ccc(C)c(-c2coc(-c3ccc(NC(=O)C4CCCCC4)cc3)n2)c1` reads 10.4% [at 10 µM]; that for `Cc1ccc(-c2nc(Cn3nnc(-c4nc(-c5ccccc5C)no4)c3C)c(C)o2)cc1`, 15.4% [at 0.16 µM].
With `Cc1nc(CCNC(=O)C2CCN(S(=O)(=O)c3ccc(Cl)s3)CC2)cs1`, under “at 19.5 µM unless noted”, the max activity is -9.13%.
Still for that read-out and setting: next, `Cc1ccc(CNC2=NCCNC23CCN(S(=O)(=O)c2cccs2)CC3)cc1`: 17.3% [at 10 µM]; `O=S(=O)(c1cccs1)N1CCC2(CC1)NCCN=C2NCc1ccc(F)c(Cl)c1`: -41.7%; `Cc1cccc(CNC2=NCCNC23CCN(S(=O)(=O)c2cccs2)CC3)c1`: 13.8%.
Regarding `O=S(=O)(c1cccs1)N1CCC2(CC1)NCCN=C2NCc1cc(F)cc(F)c1`, where the note is “at 19.5 µM unless noted”, the max activity was 10.2% [at 0.16 µM].

For the origin of these results see PubChem BioAssay AID1259418 (Broad Institute, 2018).
